Source: PubChem BioAssay
HT1080 IDH1KD tx – qHTS for induction of synthetic lethality in tumor cells producing 2HG: qHTS for the HT-1080-IDH1KD cell line. HT-1080 IDH1 knockdown viability, ATP luminescence, 48 h. Potency, µM (highest dose often 46.1 µM), for the others: at the highest dose activity, negative = toxicity, usual class: cytotoxic. 2% of 360,000 active. AID 686971, 2013;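 note: potency is the fitted concentration of half-maximal effect; 0% = DMSO wells and -100% = cell-free medium wells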
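Assay cells: HT-1080 with IDH1 knockdown, 750 per well, RPMI/5% FBS. Exposure: 48 h at 37 °C following 2 h pre-incubation. Read: CellTiter-Glo luminescence; fitted concentration-response, curve class assigned.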
HT1080-NT tox – qHTS for induction of synthetic lethality in tumor cells producing 2HG: qHTS for the HT-1080-NT fibrosarcoma cell line; HT-1080-NT fibrosarcoma viability, CellTiter-Glo ATP luminescence, 48 h; Potency, µM (top dose mostly 46.1 µM), for inactives: at the highest dose activity, negative = less viability, most hits filed as cytotoxic; 1.6% of 360,000 active; AID 686970, 2013;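 note: NT is the 2HG producing partner of a matched IDH1 knockdown line; potency is the fitted concentration of half-maximal effect; 0% = DMSO-treated cells and -100% = media-only wells without cells; nearly all actives have a fitted effect of over 55% in size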
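A 48-hour cytotoxicity screen used HT-1080-NT cells plated 2 hours before compound delivery. ATP-based CellTiter-Glo luminescence measured viability, normalized to DMSO and no-cell controls.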
TDP1 cell noCPT – qHTS for Inhibitors of human tyrosyl-DNA phosphodiesterase 1 (TDP1): qHTS in cells in absence of CPT | Potency, µM (series often up to 46.2 µM), for inactives: at the top dose activity change, negative = growth inhibition, hits mostly inhibitors | AID 686978, 2013 | 15% of 420,000 active | DT40 Tdp1-/- hTDP1 cells, no CPT, ATP luminescence, 48 h; note: potency is the fitted concentration of half-maximal effect; nearly all actives have a fitted effect of over 55% in size
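Chicken DT40 Tdp1-/- cells stably complemented with human TDP1 were seeded at 400 cells/well with DMSO in place of 20 nM camptothecin. After compound pinning, cells grew at least 48 hr at 37 °C; viability read by CellTiter-Glo luminescence.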
IL1B secr inh – qHTS for Inhibitors of Inflammasome Signaling: IL-1-beta AlphaLISA Primary Screen. AID 743279, 2014. THP-1 LPS/ATP IL-1B secretion, AlphaLISA, 16 h; hits give low values. 4.7% of 360,000 active. activity change, % at 57.5 µM; in the data active = activity change below about -50%; inconclusive = mostly about -30% to -49%
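THP-1 cells pretreated 1 hr with compounds (up to 57.5 uM final), then stimulated with LPS (250 ng/mL final) plus ATP (1.25 mM final); secreted IL-1B measured by AlphaLISA after 16 hr, decreased signal indicating inhibition.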
DT40 TDP1 CPT – qHTS for Inhibitors of human tyrosyl-DNA phosphodiesterase 1 (TDP1): qHTS in cells in presence of CPT. chicken DT40 Tdp1-/-;hTDP1 cells + 20 nM CPT, ATP luminescence, 48 h. Potency, µM (series often up to 46.2 µM), for the others: at the highest dose activity change, negative = growth inhibition, most hits filed as inhibitors. 12% of 420,000 active; note: potency is the fitted concentration of half-maximal effect; nearly all actives have a fitted effect of over 55% in size
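Chicken DT40 Tdp1-/- cells complemented with human TDP1, 400 cells/well, exposed to compounds plus 20 nM camptothecin for at least 48 h at 37 C; viability read as ATP content by CellTiter-Glo luminescence.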
The depositor's hits bear a star; u = inconclusive; x = no result shown; [ ] = another dose, or the depositor's remark. Shown are actives, neighbours in structure and some others; about 19% of the full set was active somewhere. Unless noted, calls come from the whole dose curve; as a rule, active = well fitted curve in the direction sought with a large enough effect; inconclusive = small, poorly fitted or top-dose-only effect, or another doubt; inactive = no such curve, though single readings can be large; an effect the other way counts as inactive or inconclusive. Unless noted, % is set by controls: 0 for no effect and ±100 for the full control effect.

SMILES	HT1080 IDH1KD tx	HT1080-NT tox	TDP1 cell noCPT	IL1B secr inh	DT40 TDP1 CPT
CCOc1ccccc1NC(=O)c1nc[nH]c1C(=O)Nc1ccccc1OCC	-3%	-5%	u	25	16µM*
CS(=O)(=O)c1cc([N+](=O)[O-])c(Sc2nc3ccccc3[nH]2)c([N+](=O)[O-])c1	10µM*	11µM*	4.6µM*	10	2.9µM*
Cc1cccc(-c2cnc(C(O)Cc3ccccc3)[nH]2)c1 (configuration not stated)	u	u	u	4	16µM*
CC1CN=C(N(C(=O)Nc2ccccc2)c2ccc(S(=O)(=O)N3CCOCC3)cc2)S1 (configuration not stated)	-6%	-10%	u	-22	-26%
COC(=O)c1c(C(=O)OC)c2c(-c3ccccc3)cc3cccc1n32	-19%	-20%	u	40	u
Cc1cccc(CN2CCN(CC(=O)NCCc3ccc(Cl)cc3)C2=O)c1	x	x	u	x	-13%
Cc1cc(O)c(C(C)C)cc1N=Cc1cc([N+](=O)[O-])ccc1O	-16%	-21%	16µM*	2	23µM*
COc1cc2c3nnc(-c4ccc(F)cc4)c-3cn(Cc3ccccc3F)c2cc1OC	u	u	2.6µM*	-60*	3.7µM*
COc1ccc(N2C(=O)CC(Sc3nc4ccccc4s3)C2=O)cc1 (configuration not stated)	7%	1%	3.7µM*	9	2.9µM*
COc1ccccc1CC(=O)NNS(=O)(=O)c1ccc([N+](=O)[O-])cc1	-4%	12%	6%	15	4%
Cc1cccc(C(C)C)c1NC(=O)C1CN(S(=O)(=O)c2ccccc2)CCN1S(=O)(=O)c1ccccc1 (configuration not stated)	2%	7%	18µM*	-14	26µM*
COc1ccc(CN(CCC(c2ccccc2)C2CCOC(C)(C)C2)C(C)=O)cc1 (configuration not stated)	-9%	0%	18µM*	u	u
CCCCN(CC)CCNC(=O)CCn1cnc2onc(-c3ccc(F)cc3)c2c1=O	x	x	23µM*	x	26µM*
Cc1nn(-c2ccccc2)c(C)c1/C=N/NC(=O)c1cc(-c2ccc(Br)s2)[nH]n1	u	u	4.6µM*	44	2.9µM*
CNC(=O)C1C2C=CC3(O2)C1C(=O)N(CCOC)C3C(=O)NCc1ccc(OC)cc1 (configuration not stated)	17%	9%	-10%	0	-16%
COc1ccc2oc(C(=O)NCc3cc(OC)c(OC)cc3OC)c(C)c2c1	-20%	-24%	16µM*	-14	23µM*
CCN(CC)S(=O)(=O)c1ccc(Cl)c(NC(=S)NC(=O)C2CCCC2)c1	u	-9%[9.24 µM]	18µM*	u	23µM*
CCOc1cc(C2C(C#N)=C(N)Oc3n[nH]c(CC)c32)ccc1OCCN1CCOCC1 (configuration not stated)	0%	5%	-11%	-61*	-18%
CCN(CC)c1ccc(C(=O)OCC(=O)Nc2ccccc2-c2ccccc2)cc1	-27%	-28%	18µM*	21	u
COc1ccc(CCNC2=C(Cl)C(=O)N(CCc3ccc(OC)c(OC)c3)C2=O)cc1OC	-11%	0%	10µM*	27	15µM*
COC(=O)[C@@]12CCCCN1[C@H](c1ccc(-c3ccc(C(C)=O)cc3)c(OC)c1)[C@@H]1C(=O)N(C)C(=O)[C@@H]12	0%	4%	15µM*	-5	16µM*
O=C(NCC(c1cccnc1)N1CCc2ccccc21)c1ccc(F)c(F)c1 (configuration not stated)	x	x	9.2µM*	x	13µM*
O=C1[C@@H]2[C@@H]3C[C@@H]([C@H]4ON=C(c5ccc(OCc6ccccc6)cc5)[C@@H]34)[C@@H]2C(=O)N1c1ccc2c(c1)OCO2	8%	6%	u	6	-9%
C[C@H]1CN([C@@H](C)CO)S(=O)(=O)c2ccc(C#Cc3ccccn3)cc2O[C@H]1CN(C)Cc1ccc(F)cc1	10%	17%	u	-24	u
Nc1ccccc1C(=O)CC(N)C(=O)O (configuration not stated)	x	x	-16%	x	-3%
SMILES	HT1080 IDH1KD tx	HT1080-NT tox	TDP1 cell noCPT	IL1B secr inh	DT40 TDP1 CPT
CCC(CO)Nc1ncnc2onc(-c3ccc(F)cc3)c12 (configuration not stated)	-3%	-2%	-21%	35	9%
Cc1ccc(NC(=O)CCc2ccccc2)cc1S(=O)(=O)N1CCOCC1	-1%	-3%	u	29	-29%
CCOC(=O)C1=CCN(S(=O)(=O)c2ccccc2Br)C1c1ccc(Cl)c(Cl)c1 (configuration not stated)	u	u	18µM*	-29	u
Cc1cccc(NC(=O)CN2C(=O)S/C(=C\C(=O)Nc3ccc(Cl)cc3)C2=O)c1	-8%	-4%	-23%	-6	-15%
O=C(/C=C/c1ccc(N2CCCCC2)c([N+](=O)[O-])c1)c1ccc(O)cc1	18µM*	18µM*	18µM*	-95*	u
CC(C(=O)Nc1ccccc1)c1ccc(-c2ccccc2)c(F)c1 (configuration not stated)	21µM*	u	23µM*	u	18µM*
COc1cc(C(=O)NCCCC2CCCC2)ccc1OC1CCN(C(C)=O)CC1	-1%	0%	u	8	u
COc1ccc(C(=O)Nc2nc(OCC(F)(F)F)cnc2/C=C\c2ccccc2)c(OC)c1	29%	20%	u	-14	21µM*
CC(C)c1cnc2c(c1SCC(=O)Nc1ccc(C(N)=O)cc1)c(=O)n(C)c(=O)n2C	x	x	u	x	-28%
CCOC(=O)C1Nc2ccc(C)cc2C2C=CCC12 (configuration not stated)	-8%	-9%	18µM*	-13	u
COc1ccc(CN(C(=O)Nc2ccc(C)c(F)c2)C2CCN(C(C)=O)CC2)cc1	x	x	-10%	x	-27%
CCOC(=O)N1CCC(NC(=O)c2cc(C(=O)Nc3ccc(S(=O)(=O)N4CCCCC4)cc3)ccc2CO)CC1	8%	8%	-22%	56	u
CC(=O)Cc1nsc(NC(=O)c2ccc(Br)o2)n1	0%[9.24 µM]	-3%	1.6µM*	16	u
Cc1ccc(-c2cc(Cc3ccccc3)c(=O)[nH]n2)cc1	-13%	-13%	u	-6	u
COc1ccccc1N(CC(=O)Nc1cccc(C(F)(F)F)c1)S(C)(=O)=O	-15%	4%	-24%	-5	7%
CC(=O)Nc1cccc(/C(C)=N/NC(=O)c2ccc(CN3CCOCC3)cc2)c1	12%	14%	-8%	0	-4%
Cc1cccc(OCc2nnc(SCC(=O)N3CCN(c4ccccc4)CC3)o2)c1C	-11%	-6%	18µM*	-2	u
